Results on 23 compounds are retold here after PubChem BioAssay.

Values without a mark were called inactive. Active and inactive are the calls of the source.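 Rule for the calls: active = z-score of at least 1.8 in each of two replicates, scored against plate mean and spread of sample wells; inactive = the rest.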

This test can be described thus: viability rescue of complex I mutant cybrids, primary screen, cell-based, galactose medium, ATP luminescence (AID 1645843).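 Note: positive z means more ATP and so rescue of galactose-driven cybrid death.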 The note with it: complex I mutant cybrid cells, 72 h, hits give high values.
For `Cc1ccc(C(=O)NCC2CCCN(C(=O)C3CC3)C2)cn1` (stereo not drawn), the z-score was -0.52.

In the case of `CN(C)Cc1cn(CC2CCN(C(=O)CC3CCCCCC3)CC2)nn1`, the z-score was -0.47.

Turning to `CC(CCN1CCC(Cn2cc(CCO)nn2)CC1)CC(C)(C)C` (stereo not drawn), the z-score was -0.27.

As to `CC(CCCC(C)(C)O)CCNCC1(CO)CCC1` (stereo not drawn), the z-score was -0.48.

Turning to `C=C1C2(C(=O)N3CCC(c4cccc(OC)c4OC)C3)CCC(C2)C1(C)C` (stereo not drawn), the z-score was 1.19.

Regarding `CC(C)(O)c1cn(C2CCN(C(=O)C3CC34CCCC4)CC2)nn1` (stereo not drawn), the z-score was -0.475.

In the case of `CCC1CN(C(=O)c2cc(-c3cnn(C)c3)nc3c(C)c(C)ccc23)CCO1` (stereo not drawn), the z-score is 3.04 (active).

As for `CCn1cc(-c2cc(C(=O)N3CCCCCC3)c3cccc(C)c3n2)cn1`, the z-score was 0.305.

As for `Cc1cc(NC(=O)Cn2ccc(-c3ccsc3)n2)n(-c2ccccn2)n1`, the z-score was 1.83.

Turning to `COc1cccc2ccc(-c3ccc(C(C)=O)cc3)nc12`, the z-score was 2.67 (active).

Take `CC(C)Cc1cn(C2CCN(C(=O)C3CCCCCC3)CC2)nn1`: the z-score was -0.435.

For the compound `Cc1cccc2c(C(=O)N3CCN(C)C(=O)C3C)cc(-c3cnc(N)nc3)nc12` (stereo not drawn), the z-score is 2.6.

Take `CCCCC(CO)NC(C)CCc1ccc(O)cc1` (stereo not drawn): the z-score was -0.565.

Take `Cc1occc1C(=O)Nc1ccccc1C(=O)N(C)Cc1ccccn1`: the z-score was -0.21.

Take `CCCCC1C(=O)N(C)CCN1C(=O)Nc1nnc(C(C)(C)C)s1` (stereo not drawn): the z-score is -0.33.

On to `Cc1cccc2c(C(=O)N(C)C(C)C)cc(-c3cnn(C(C)(C)C)c3)nc12`, for which the z-score is 1.41.

On to `Fc1ccc(-n2cc(-c3ccnc(NCc4cnc5ccccn45)n3)cn2)cc1`, for which the z-score was -0.035.

In the case of `Cc1ccsc1C(=O)N1CCC(n2cc(C(C)(C)O)nn2)CC1`, the z-score is -0.505.

For `CC1(C)CC(CC(=O)N2CCC(n3cc(C(C)(C)O)nn3)CC2)CC(C)(C)N1`, the z-score is -0.57.

As for `CC[C@H](C)[C@H](N)C(=O)N1CCC(Cn2cc(-c3ccc(F)cc3)nn2)CC1`, the z-score was -0.33.

Regarding `CCCc1ccc(C(=O)N2CCC2c2cccc(OC)c2)cc1` (stereo not drawn), the z-score is 2.41 (active).

As to `Cc1cc(C)n(CC(C)n2cnc3sc4c(c3c2=O)CCCCC4)n1` (stereo not drawn), the z-score was 2.45 (active).

As for `CCc1n[nH]c2c1CN(C(=O)c1cc(C)nc3ccc(F)cc13)CC2`, the z-score is -0.42.
